High-throughput results deposited in PubChem BioAssay by Broad Institute.
Wnt bcat act = activators of Wnt/beta-catenin signaling; Wnt/beta-catenin reporter cell assay, activator, plate reader; actives 1.2% (n = 300,000); activation, % at 9.35 µM; AID 743398; in the data active = activation above about 30%, passing the limit was not always enough; inconclusive = no clear call, values can overlap the other calls;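 note: 0% = neutral control wells and 100% = positive control wells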
Vif imaging = HIV Vif inhibition; HEK293T cells, Vif self-association by quenched fluorescence, imaging, 24 h; inhibition, % at 7.49 µM; actives 0.35% (n = 340,000); AID 602346; in the data active = inhibition above about 50%, passing the limit was not always enough; inconclusive = no clear call, values can overlap the other calls; inactive = below about 31%
MITF act = increases MITF-driven TRPM1 promoter luciferase signal. SK-MEL-5 TRPM1-promoter luciferase, 24 h; % of positive control, neutral wells = 0. actives 0.75% (n = 300,000). activation, % at 12.5 µM;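 active = mean activation of at least 80% with every replicate also reaching 80%; inconclusive = mean reaches 80% but some replicate falls short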;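 note: 0% = neutral control wells and 100% = parthenolide positive control wells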
N-glyco inh = blocks N-linked glycosylation in D54 reporter cells; reporter increase, % at 12.5 µM; AID 588692; actives 0.23% (n = 360,000); D54 ERlucT glycosylation luciferase reporter, 24 h; percent of 100 nM tunicamycin response;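 active = mean luciferase reporter signal, scaled so untreated is 0 and the glycosylation-blocking control 100, at or above a set limit in every replicate; inconclusive = mean reaches the limit but not every replicate does; inactive = mean below the limit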;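 note: luciferase carries N-glycosylation sites so blocking glycosylation raises the light; 0% = median of neutral control wells and 100% = median of 100 nM tunicamycin wells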
esBAF inh = inhibitors of esBAF chromatin remodeling in mouse ES cells; reporter increase, % at 12.5 µM; actives 2% (n = 350,000); AID 602393; Bmi1-luciferase knock-in reporter, 24 h; 100% = twice the neutral-well signal; in the data active = activation above about 40%; inconclusive = no clear call, values can overlap the other calls;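 note: 0% = median of the plate's neutral control wells and 100% = double that signal; a rise in the Bmi1 reporter signal indicates esBAF inhibition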
PvdQ acylase = blocks Pseudomonas aeruginosa PvdQ acylase activity; AID 488965; actives 0.063% (n = 340,000); inhibition, % at 10 µM; purified PvdQ acylase, fluorescence plate reader; in the data active = inhibition above about 30%, passing the limit was not always enough; inconclusive = no clear call, values can overlap the other calls;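 note: 0% = vehicle neutral wells and 100% = reference inhibitor wells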
* marks the source's active call; other numbers are inactive results; ? = inconclusive; / = not tested or not shown. Most compounds without a hit are left out; they make up all but 2.9% or so of the library.

SMILES	Wnt bcat act	Vif imaging	MITF act	N-glyco inh	esBAF inh	PvdQ acylase
Oc1ccc(N=Cc2ccc(O)c(O)c2)cc1	/	11	/	4	-14	-14
Cc1cccc(NC(=O)COC(=O)c2cccc(S(=O)(=O)N3CCCCCC3)c2)c1	0	0	14	4	0	-11
CC(=O)CCSc1ncnc2sc(-c3ccccc3)cc12	43*	-3	69	-9	77*	-8
Cc1ccc(C(c2c(C)nn(-c3ccccc3)c2N)c2c(C)nn(-c3ccccc3)c2N)cc1	0	-1	-6	0	/	-15
Cn1c(CSc2ccccc2)c(C#N)c2ccccc21	/	-10	76	-3	63*	-8
COc1ccc2c(c1)C1=NN(/C(C)=C\C(C)=O)C(c3ccccc3)C1CC2 (stereo not given)	/	-5	19	7	48*	6
O=C(NC(=S)NC1CCCCCC1)c1cncc(Br)c1	37*	-7	95*	-2	/	-1
Cc1ccnc(N2C(=O)c3cccc4c([N+](=O)[O-])ccc(c34)C2=O)c1	27	19	-11	1	-1	-12
CN(C)CCN1CC(O)=C(c2nc3ccccc3s2)C1=N	-1	3	4	-3	8	-1
O=C(/C=C/c1ccco1)Nc1ccc2c(c1)OCO2	33*	-2	92*	0	/	-14
O=C(NC1CCCCC1)C(=O)c1c[nH]c2ccccc12	?	-7	66	-4	45*	12
C[C@@]12C(=O)Nc3ccc(Cl)cc3C(=O)N1[C@H]1c3cc(Br)ccc3OC[C@@H]1[C@@H]2c1ccccc1	-5	2	-5	17	-7	13
N=C1C(c2nc3ccccc3s2)=C(O)CN1Cc1ccco1	/	-15	88*	0	53*	-15
CC(C)C(=O)N=C1SC2CS(=O)(=O)CC2N1Cc1ccccc1 (stereo not given)	-7	55*	-3	-1	/	6
O=C(Nc1nc2cc3c(cc2s1)OCCO3)c1ccc([N+](=O)[O-])o1	51*	9	-34	-3	20	-4
CCOc1ccc(N2C(=O)CC(SCCN)C2=O)cc1 (stereo not given)	34*	10	/	-4	0	-8
CCOc1ccc2oc(C(=O)Nc3nccs3)c(C)c2c1	69*	8	30	-10	6	-9
COc1ccc(-c2ccc(-c3noc(-c4ccccc4)n3)c(OC)n2)cc1	3	/	1	1	-5	-15
COc1ccc(-c2cc3ccc(OCc4nn[nH]n4)cc3oc2=O)cc1OC	-2	5	/	0	-9	-16
CC(=Nc1ccccc1)C1=C(O)CSC1=O	-1	3	1	0	46*	-3
COc1ccc(CCNC(=O)/C(C#N)=C/c2ccc(OCC(=O)NCC3CCCO3)cc2)cc1OC (stereo not given)	-1	1	1	-1	/	35*
COC(=O)c1ccc(COc2cc(C)ccc2C)o1	7	4	82*	1	70*	2
O=C(Cc1ccc(Br)cc1)N1CCCCCC1	/	4	/	0	57*	5
Cc1nc(C(C)NC(=O)c2cc(COc3ccc(C)c(C)c3)on2)c(C)s1 (stereo not given)	-1	3	79	-3	73*	-12
Cc1noc(C)c1S(=O)(=O)Nc1ccc2c(c1)C(=O)N([C@@H](C)CO)C[C@H](C)[C@@H](CN(C)CC1CC1)O2	/	/	/	/	-2	/
SMILES	Wnt bcat act	Vif imaging	MITF act	N-glyco inh	esBAF inh	PvdQ acylase
C[C@H]1CN([C@@H](C)CO)C(=O)c2cccc(NS(C)(=O)=O)c2O[C@@H]1CN(C)C	/	/	/	/	0	/
COCC#Cc1ccc2c(c1)O[C@H](CN(C)C)[C@@H](C)CN([C@@H](C)CO)S2(=O)=O	/	/	/	/	1	/
Cc1ccc(O)c(C(=O)c2cnn(-c3ccccc3)c2)c1	14	-8	8	-1	50*	-16
C[C@@H]1CCCCO[C@@H](CN(C)C(=O)Nc2cccc3ccccc23)[C@@H](C)CN([C@H](C)CO)C(=O)c2cc(NC(=O)c3ccncc3)ccc2O1	/	/	/	/	1	/
COCCNC(=O)C[C@H]1C[C@@H]2c3cc(NC(=O)C4CCOCC4)ccc3O[C@@H]2[C@@H](CO)O1	/	/	/	/	-5	/
CN(C)c1ccc(C(=O)c2ccc(N(C)C)c3ccccc23)cc1	/	78*	-38	10	21	-2
CCCCc1c(C)c2ccc(OCC(C)=O)cc2oc1=O	4	2	78	-4	63*	-10
CN1CCN(C(=O)C[C@H]2CC[C@H]3[C@@H](COC[C@@H](O)CN3S(=O)(=O)c3cccc(Cl)c3)O2)CC1	/	/	/	/	-3	/
O=C(CSc1nnc(-c2ccco2)n1Cc1ccccc1)OC1CCCCC1	/	6	/	-1	68*	-11
CCc1cc(CNC(=O)c2cc(COc3ccc(C)nc3)on2)on1	22	12	35	0	60*	-16
C=CCc1ccc(OCC(O)COCC)c(OC)c1 (stereo not given)	/	2	93*	0	41*	-3
COc1ccc(N(C(=O)CNC(=O)c2ccco2)C(C(=O)NC2CCCCC2)c2ccncc2)cc1 (stereo not given)	-1	2	-9	-1	-4	-13
C=CCNC(=O)C1CC(=O)N(c2ccc(OCc3ccc(F)cc3)cc2)C1 (stereo not given)	37*	-8	47	-9	?	-12
C[C@@H]1CN([C@H](C)CO)C(=O)Cc2cc(NC(=O)Cn3cnnn3)ccc2O[C@@H]1CN(C)Cc1ccccc1	/	/	/	/	2	/
Cc1ccc(C(=O)Nc2ccc(C(=O)/C=C/c3cccs3)cc2)cc1	9	-2	/	?	69*	4
Cc1cc(C(=O)CSc2nnnn2-c2ccccc2)c(C)n1-c1ccc2c(c1)OCO2	-2	0	0	-4	/	-7
Cc1ccc2[nH]c(-c3cccc(F)c3)cc(=O)c2c1	-15	/	-10	19	27	0
CCOc1ccc(CCNC(=O)COC(=O)c2cccc(N(C)C)c2)cc1OCC	51*	-5	44	-2	54*	4
Cc1ccc(N2C(=O)c3cccc4c([N+](=O)[O-])ccc(c34)C2=O)c2cccnc12	41*	2	-74	?	-18	-7
C[C@H](NC(=O)C[C@H]1CC[C@@H]2[C@@H](COc3ccc(NS(=O)(=O)c4ccc(Cl)cc4)cc3C(=O)N2C)O1)c1ccccc1	/	/	/	/	5	/
O=c1cc(-c2ccncc2)oc2ccccc12	2	-4	/	-3	-12	4
Cc1ccc(-n2nc3c(N4CCC(C(=O)NCCc5cccs5)CC4)nnc(C)c3c2C)cc1	-1	51*	-89	-11	-18	-13
CC(C)CC#Cc1cnc2c(c1)C(=O)N([C@@H](C)CO)C[C@@H](C)[C@H](CN(C)Cc1cncnc1)O2	/	/	/	/	2	/
COc1ccccc1C#Cc1cnc2c(c1)C(=O)N([C@H](C)CO)C[C@@H](C)[C@H](CN(C)C(=O)c1ccc3c(c1)OCO3)O2	/	/	/	/	-1	/
C[C@@H]1CN([C@@H](C)CO)C(=O)c2cc(NC(=O)NC3CCCCC3)ccc2O[C@@H]1CN(C)Cc1ccc(-c2ccccc2)cc1	/	/	/	/	2	/
